Among the targets are RELARELA (p65 homodimer) (Homo sapiens, UniProt Q04206 1-307); p50p50 homodimer (Homo sapiens, UniProt P19838 7-356); RELB subunit;p50 subunit (Homo sapiens;Homo sapiens, UniProt Q01201;P19838 120-401;7-356).
What all share (assay): protein binding microarray; high values mean tight binding
What all share (conditions): dsDNA, one strand shown

The target of another experiment is T1, p52p52 homodimer (Homo sapiens, UniProt Q00653 4-332).
T1 sequence: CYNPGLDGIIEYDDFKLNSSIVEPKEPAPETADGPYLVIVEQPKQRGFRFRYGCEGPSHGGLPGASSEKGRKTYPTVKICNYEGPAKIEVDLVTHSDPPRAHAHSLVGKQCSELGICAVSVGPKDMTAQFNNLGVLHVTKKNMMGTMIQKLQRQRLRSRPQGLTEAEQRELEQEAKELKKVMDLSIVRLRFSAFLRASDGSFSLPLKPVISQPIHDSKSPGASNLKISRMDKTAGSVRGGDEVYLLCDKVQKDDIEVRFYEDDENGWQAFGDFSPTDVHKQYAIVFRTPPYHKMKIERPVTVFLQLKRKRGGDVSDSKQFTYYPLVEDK

The target of experiment [1] is RELA (p65) subunit of heterodimer;p50 subunit (Homo sapiens;Homo sapiens, UniProt Q04206;P19838 1-307;7-356).
Experiment [2] deals with RELA (p65) subunit of heterodimer;p52 subunit (Homo sapiens;Homo sapiens, UniProt Q04206;Q00653 1-307;4-332).
Another experiment addresses T2, RELB subunit;p52 subunit (Homo sapiens;Homo sapiens, UniProt Q01201;Q00653 120-401;4-332).
T2 sequence 1: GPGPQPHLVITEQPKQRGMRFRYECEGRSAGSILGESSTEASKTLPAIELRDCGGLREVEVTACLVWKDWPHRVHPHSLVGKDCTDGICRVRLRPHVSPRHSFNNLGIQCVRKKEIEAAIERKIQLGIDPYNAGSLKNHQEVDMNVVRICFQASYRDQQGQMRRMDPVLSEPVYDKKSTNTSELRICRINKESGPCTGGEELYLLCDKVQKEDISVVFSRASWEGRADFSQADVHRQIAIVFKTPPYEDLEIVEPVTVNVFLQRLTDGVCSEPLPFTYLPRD
T2 sequence 2: T1 sequence

The target of experiment [3] is C-Rel subunit;p50 subunit (Homo sapiens;Homo sapiens, UniProt Q04864;P19838 1-285;7-356).
Experiment [4] addresses T3, C-Rel subunit;p52 subunit (Homo sapiens;Homo sapiens, UniProt Q04864;Q00653 1-285;4-332).
T3 sequence 1: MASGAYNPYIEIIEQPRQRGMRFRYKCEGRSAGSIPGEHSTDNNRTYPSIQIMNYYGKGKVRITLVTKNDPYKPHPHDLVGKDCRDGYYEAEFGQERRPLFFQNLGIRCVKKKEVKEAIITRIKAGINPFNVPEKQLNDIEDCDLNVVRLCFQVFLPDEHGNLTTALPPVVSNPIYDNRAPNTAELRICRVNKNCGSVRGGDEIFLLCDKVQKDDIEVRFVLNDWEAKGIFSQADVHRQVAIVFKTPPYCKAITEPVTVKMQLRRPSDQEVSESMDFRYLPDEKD
T3 sequence 2: T1 sequence

Sequence of p50p50 homodimer (P19838 7-356): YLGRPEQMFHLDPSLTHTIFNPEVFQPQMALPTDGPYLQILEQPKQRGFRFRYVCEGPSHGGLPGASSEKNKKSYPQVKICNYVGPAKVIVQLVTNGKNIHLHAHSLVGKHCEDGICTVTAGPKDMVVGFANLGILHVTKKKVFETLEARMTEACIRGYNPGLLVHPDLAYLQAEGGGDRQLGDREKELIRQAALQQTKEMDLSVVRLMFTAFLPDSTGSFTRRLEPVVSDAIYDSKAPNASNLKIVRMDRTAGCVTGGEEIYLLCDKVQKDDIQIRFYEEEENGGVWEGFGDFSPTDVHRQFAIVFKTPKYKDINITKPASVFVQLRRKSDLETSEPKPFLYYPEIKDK
Sequence of RELA (p65) subunit of heterodimer;p50 subunit (Q04206 1-307, chain 1 of 2): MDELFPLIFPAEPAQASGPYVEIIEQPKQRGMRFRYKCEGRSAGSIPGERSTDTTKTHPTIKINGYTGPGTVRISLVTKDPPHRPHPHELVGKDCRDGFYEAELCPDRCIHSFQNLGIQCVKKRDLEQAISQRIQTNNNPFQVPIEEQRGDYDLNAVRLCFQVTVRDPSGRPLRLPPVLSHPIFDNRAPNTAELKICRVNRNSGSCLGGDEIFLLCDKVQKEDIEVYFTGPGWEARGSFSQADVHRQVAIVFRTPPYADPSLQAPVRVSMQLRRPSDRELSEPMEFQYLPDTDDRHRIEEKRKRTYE
Sequence of RELA (p65) subunit of heterodimer;p50 subunit (P19838 7-356, chain 2 of 2): as the sequence (P19838 7-356) above
Sequence of RELARELA (p65 homodimer) (Q04206 1-307): as the sequence (Q04206 1-307, chain 1 of 2) above

As to GAAGAGCCCCT, the binding signal in the experiment with RELARELA (p65 homodimer) was -0.596 z-score; with p50p50 homodimer it was 1 z-score; with p52p52 homodimer, 0.626 z-score; in experiment [1], 0.604 z-score; in [2] it was 0.773 z-score; with RELB subunit;p50 subunit it was 0.554 z-score. Also, the results for the binding signal (with RELB subunit;p52 subunit; in [3]; in [4]) were 0.833 z-score, 0.202 z-score and 0.429 z-score, respectively.
For the sequence GAAAACGTCCT, the binding signal is -0.176 z-score with RELARELA (p65 homodimer); -1.26 z-score with p50p50 homodimer; -0.536 z-score with p52p52 homodimer; -0.838 z-score in experiment [1]; -0.654 z-score in [2]; -0.872 z-score in the experiment with RELB subunit;p50 subunit. In addition, the binding signal with RELB subunit;p52 subunit was -0.687 z-score; in experiment [3] it was -0.823 z-score; in experiment [4] it was -0.648 z-score.
In the case of AAAGGGTTCCT, the binding signal with RELARELA (p65 homodimer) is -0.817 z-score; in the experiment with p50p50 homodimer, -1.23 z-score; with p52p52 homodimer, -0.468 z-score; in [1] it was -0.866 z-score; in experiment [2], -0.749 z-score; with RELB subunit;p50 subunit, -1.03 z-score. Besides, the binding signal with RELB subunit;p52 subunit was -0.714 z-score; in experiment [3] it was -0.957 z-score; in [4], -0.558 z-score.
CGGAGGCCCCC: the binding signal is -1.02 z-score in the experiment with RELARELA (p65 homodimer); 0.282 z-score in the experiment with p50p50 homodimer; -0.0558 z-score in the experiment with p52p52 homodimer; 0.494 z-score in [1]; 0.175 z-score in experiment [2]; -0.0407 z-score with RELB subunit;p50 subunit. Moreover, the binding signal in the experiment with RELB subunit;p52 subunit stood at 0 z-score; in experiment [3], 0.165 z-score; in [4], 0.393 z-score.
Turning to GGATACCCCCC, the binding signal was determined as 0.633 z-score in the experiment with RELARELA (p65 homodimer); 1.23 z-score with p50p50 homodimer; 1.22 z-score in the experiment with p52p52 homodimer; 1.77 z-score in [1]; 1.48 z-score in experiment [2]; 1.06 z-score in the experiment with RELB subunit;p50 subunit. Moreover, the binding signal in the experiment with RELB subunit;p52 subunit is 1.52 z-score; in [3] it was 1.14 z-score; in experiment [4], 1.54 z-score.
As for CGGGACCCCCT, the binding signal is -0.322 z-score with RELARELA (p65 homodimer); 1.2 z-score with p50p50 homodimer; 0.855 z-score with p52p52 homodimer; 1.01 z-score in [1]; 0.923 z-score in [2]; 1.13 z-score in the experiment with RELB subunit;p50 subunit. Further, the values for the binding signal (with RELB subunit;p52 subunit; in experiment [3]; in [4]) were 1.36 z-score, 0.895 z-score and 0.632 z-score, respectively.
Regarding AAGAAGGTCCT, the binding signal in the experiment with RELARELA (p65 homodimer) is -0.0161 z-score; with p50p50 homodimer, -1.4 z-score; with p52p52 homodimer, -0.396 z-score; in [1], -1.13 z-score; in [2], -0.801 z-score; with RELB subunit;p50 subunit, -0.786 z-score. In addition, the binding signal with RELB subunit;p52 subunit is -0.511 z-score; in experiment [3] it was -1.3 z-score; in experiment [4] it was -0.718 z-score.
Regarding GGGAAAGCCCC, the binding signal with RELARELA (p65 homodimer) was determined as 3.52 z-score; with p50p50 homodimer, 1.48 z-score; in the experiment with p52p52 homodimer it was 3.39 z-score; in [1] it was 3.02 z-score; in [2] it was 3.27 z-score; in the experiment with RELB subunit;p50 subunit, 3.3 z-score. Besides, the binding signal in the experiment with RELB subunit;p52 subunit was 2.95 z-score; in [3], 2.45 z-score; in [4], 3.53 z-score.
For the sequence CGGTGTCTCCC, the binding signal was -0.108 z-score with RELARELA (p65 homodimer); -0.00286 z-score with p50p50 homodimer; 0.283 z-score in the experiment with p52p52 homodimer; 0.0635 z-score in experiment [1]; 0.211 z-score in experiment [2]; -0.121 z-score in the experiment with RELB subunit;p50 subunit. The binding signal with RELB subunit;p52 subunit was 0.143 z-score; in experiment [3], -0.0512 z-score; in experiment [4], 0.354 z-score.
As for CGGGGTTCCCC, the binding signal was 2.62 z-score in the experiment with RELARELA (p65 homodimer); 0.899 z-score with p50p50 homodimer; 3.05 z-score with p52p52 homodimer; 2.3 z-score in experiment [1]; 2.64 z-score in [2]; 1.93 z-score with RELB subunit;p50 subunit. The binding signal amounted to 2.28 z-score in the experiment with RELB subunit;p52 subunit, 2.2 z-score in [3] and 3.29 z-score in [4].
AAAGGACTCCT: the binding signal with RELARELA (p65 homodimer) is -0.688 z-score; with p50p50 homodimer, -1.11 z-score; with p52p52 homodimer, -0.681 z-score; in experiment [1] it was -0.94 z-score; in [2], -0.976 z-score; with RELB subunit;p50 subunit it was -1.07 z-score. The binding signal with RELB subunit;p52 subunit was -0.964 z-score; in experiment [3], -1.03 z-score; in [4], -0.758 z-score.
With CAATAATCCCT, the binding signal was -0.146 z-score with RELARELA (p65 homodimer); 0.635 z-score in the experiment with p50p50 homodimer; 0.735 z-score in the experiment with p52p52 homodimer; 0.226 z-score in [1]; 0.493 z-score in [2]; 0.496 z-score with RELB subunit;p50 subunit. In addition, the binding signal was 0.698 z-score with RELB subunit;p52 subunit, 0.212 z-score in experiment [3] and 0.284 z-score in [4].
CAGGAACTCCC: the binding signal worked out at 1.07 z-score with RELARELA (p65 homodimer); 0.648 z-score in the experiment with p50p50 homodimer; 0.144 z-score with p52p52 homodimer; 0.636 z-score in [1]; 0.288 z-score in [2]; 0.322 z-score with RELB subunit;p50 subunit. Besides, the binding signal in the experiment with RELB subunit;p52 subunit worked out at 0.116 z-score; in experiment [3], 0.424 z-score; in experiment [4], 0.208 z-score.
Take GAAAGAATCCT: the binding signal with RELARELA (p65 homodimer) is -0.654 z-score; with p50p50 homodimer, -1.19 z-score; in the experiment with p52p52 homodimer, -0.601 z-score; in experiment [1] it was -1.12 z-score; in experiment [2], -0.922 z-score; with RELB subunit;p50 subunit, -0.95 z-score. Moreover, the binding signal with RELB subunit;p52 subunit is -0.787 z-score; in experiment [3], -1.22 z-score; in experiment [4], -0.804 z-score.
Take GAAGTGGCCCC: the binding signal is -1.02 z-score with RELARELA (p65 homodimer); -0.225 z-score with p50p50 homodimer; -0.401 z-score with p52p52 homodimer; -0.503 z-score in [1]; -0.265 z-score in [2]; -0.183 z-score with RELB subunit;p50 subunit. Moreover, the binding signal with RELB subunit;p52 subunit was -0.112 z-score; in experiment [3] it was -0.347 z-score; in experiment [4] it was -0.316 z-score.
